55 molecules from ChEMBL document CHEMBL4513216, “Probing the Open Global Health Chemical Diversity Library for Multistage-Active Starting Points for Next-Generation Antimalarials” (ACS Infect Dis, 2020) can be followed below.

The campaign covered roughly 69,000 compounds. About 8,600 (12%) showed an effect of 50% or more. The sample as a whole holds a higher share of strong results than the screen did.

The test deals with Plasmodium berghei. The test can be described thus: Screen against P. berghei liver stage (PbLuc), transformed with Luciferase, at 10uM. It is filed as functional, HepG2. Particulars: tested at 10 uM.
Consider `O=C(c1cnccn1)N1CCCC(Cc2cncc3ccccc23)C1` (stereo not given), for which the INHIBITION stood at -39.4%.

On to `CC(=O)NCCCNC(=O)N(C)C(C)Cc1ccc(Cl)cc1` (stereo not given), for which the INHIBITION is listed as -6.99%.

In the case of `Cn1cc(CN2CCCC(CCc3c(F)cccc3F)C2)cn1` (stereo not given), the INHIBITION is listed as 30.5%.

`COCc1cccc(CNCc2c(C)nn(C)c2N(C)C)c1`: the INHIBITION is 44.3%.

With `CC(=O)NCc1ccc(-c2ccccc2C(=O)O)cn1`, the INHIBITION is -24.5%.

Turning to `CCN1C(=O)CCC12CCC(NC(=O)c1ccncc1F)CC2` (stereo not given), the INHIBITION was 38.3%.

As for `CC(C)c1noc(CN2CCN(C(=O)c3cc(Cl)ccc3F)CC2)n1`, the INHIBITION was -17%.

As for `COc1cc(C2(C(=O)NC3CCN(CC4CC4)CC3)CC2)ccc1C`, the INHIBITION is given as 25.5%.

Consider `COc1ccc(F)c(CN2CCCC(O)(CNCc3ccoc3)C2=O)c1` (stereo not given), for which the INHIBITION was 34.1%.

As for `O=C(NCC1(O)CCCC1)c1ccc2nsnc2c1`, the INHIBITION was -47%.

Take `CC1CS(=O)(=O)CCN1CCCc1ccc(C(F)(F)F)cc1` (stereo not given): the INHIBITION is on record as 10.1%.

For `CC(=O)NC(C)c1ccc(OCC2CC2)c(F)c1` (stereo not given), the INHIBITION was 26.8%.

In the case of `CCOC(=O)c1ccc(NC(=O)c2c(O)nc3c(c2O)CCCC3)cc1`, the INHIBITION is 27.5%.

Regarding `CCS(=O)(=O)N1C[C@H]2CN(CC3CC3)C(=O)[C@H]2C1`, the INHIBITION was -12.2%.

`CCN(CC)C(=O)COc1nc(C(C)C)no1`: the INHIBITION is reported as 53.1%.

For `COCc1nc(Cn2c(C)cc(C(F)(F)F)cc2=O)no1`, the INHIBITION was determined as 32.1%.

Take `O=C(CN1C[C@@H]2CC[C@H]1CN(Cc1ccccn1)C2)Nc1ccccc1`: the INHIBITION stood at 43.7%.

Consider `O=C(CCC(=O)N1CCNC(=O)C1c1cccc(F)c1)NC1CCCC1` (stereo not given), for which the INHIBITION was 55.5%.

`c1coc(CN2CCC3(CC2)COC(COCC2CCOCC2)C3)c1` (stereo not given): the INHIBITION is 6.27%.

In the case of `c1cnnc(N2CCCC2CNCc2nc(-c3ccco3)no2)c1` (stereo not given), the INHIBITION worked out at 30.42%.

For the molecule `CCc1n[nH]c(C(=O)N2CCC3(CCCN(CCOC)C3=O)C2)c1C` (stereo not given), the INHIBITION stood at 41.2%.

As to `COc1cccc(CN2CC(O)CN(C(=O)C3CCC3)CC2=O)c1OC` (stereo not given), the INHIBITION amounted to 49.5%.

For `CCC1CCCCCN1C(=O)c1nnc2ccccc2c1N` (stereo not given), the INHIBITION was 40.3%.

As to `Cc1nn(C)c(C)c1CN(Cc1cccn1-c1ncccn1)C(C)C`, the INHIBITION worked out at -30.5%.

With `O=C(c1cc(C2CC2)no1)N1C[C@@H]2CC[C@H]1CN(Cc1ccccn1)C2`, the INHIBITION was determined as 5.87%.

Consider `CS(=O)(=O)NCc1cnc2n1CCN(Cc1cccnc1)CC2`, for which the INHIBITION was 15.4%.

`COc1c(CNCc2cccnc2N2CCOCC2)c(C)nn1C`: the INHIBITION is -7.7%.

Turning to `CN(C)C(=O)CO[C@H]1CN(Cc2ccc(F)cc2)[C@@H]2CCCO[C@H]12`, the INHIBITION amounted to 25.1%.

Take `Cc1[nH]c2ccccc2c1-c1ccnc(NCCN2CCOCC2)n1`: the INHIBITION is recorded as 62.2%.

With `CS(=O)(=O)c1ccc2c(c1)N(C(=O)Cc1ccc(F)cc1)CCC2`, the INHIBITION was 47.7%.

`CCn1cc(S(=O)(=O)N(CCc2ccccc2)Cc2ccn(C)n2)cn1`: the INHIBITION is reported as 21.425%.

`Cc1cc(NC(=O)NCC(O)c2ccc(F)c(F)c2)n(C)n1` (stereo not given): the INHIBITION is listed as 21.8%.

In the case of `c1ccc2oc(CCCN3CCCC3Cn3cncn3)nc2c1` (stereo not given), the INHIBITION was 30.8%.

On to `CC(C)N1CC(c2ccnc(Nc3nccs3)n2)C1`, for which the INHIBITION is listed as 29.49%.

On to `c1cncc(N2CCOCC3(CCCN(Cc4cccs4)C3)C2)c1` (stereo not given), for which the INHIBITION turned out to be 59.1%.

For `CCC[C@H]1CN(Cc2cc(C#N)n(C)c2C)C[C@@H]1N(C)C`, the INHIBITION was 73.6%.

As to `CN(Cc1cccnc1)C1CC2(CCN(c3ncc(F)cn3)CC2)C1`, the INHIBITION was 49.1%.

Turning to `Cn1cc(CN2CC[C@]3(C[C@H](Oc4ccccn4)CO3)C2)cn1`, the INHIBITION turned out to be 51.4%.

Take `Nc1cc(-c2c[nH]nc2C2CCCCN2C(=O)C2CCCC2)ccn1` (stereo not given): the INHIBITION was 59.9%.

Turning to `Cc1nc(C(C)C)sc1C(=O)N1CCN(C2CCSCC2)CC1`, the INHIBITION is on record as -21.3%.

For `Cc1nc2sccn2c1C(=O)N1CCc2c(nc(N)[nH]c2=O)C1`, the INHIBITION is listed as -31.6%.

On to `CN1C(=O)C[C@@H]2[C@@H]1CCN2S(=O)(=O)Cc1ccccc1`, for which the INHIBITION is 26.8%.

Take `Cc1cc(C(=O)NCC(O)c2c(Cl)cccc2Cl)nn1C` (stereo not given): the INHIBITION was 25.2%.

For the molecule `O=C(c1cnccn1)N1CCC(F)(F)C2(CCN(c3ccccn3)C2)C1` (stereo not given), the INHIBITION is reported as 12.1%.

For `CNC(=O)[C@@H]1C[C@@H](N)CN1C1CCN(c2ccccc2F)CC1`, the INHIBITION came out at 61%.

With `Cc1cc2ncn(C[C@]3(O)CCCN4CCCC[C@@H]43)c2cc1C`, the INHIBITION is 49.4%.

On to `CC(C)(C)c1ccc(C(=O)NCCCNC(=O)c2cnccn2)cc1`, for which the INHIBITION was -23.45%.

For `Cc1nc(-c2cc(Cl)c3c(c2)CC(CN)O3)c[nH]1` (stereo not given), the INHIBITION turned out to be 24.4%.

In the case of `COc1ccccc1OCCCc1cc(C)nc(N)n1`, the INHIBITION is recorded as -16.7%.

As to `Cc1n[nH]cc1CNc1ccc2c(c1)N(C(=O)OC(C)(C)C)CCC2`, the INHIBITION is recorded as 31.8%.

Consider `CC(C)c1nc(C2CCCN2CCNS(C)(=O)=O)no1` (stereo not given), for which the INHIBITION is on record as 23.8%.

On to `Cn1cc(C(=O)N2CC[C@@H]3[C@@H]2CCN3Cc2cccnc2)cn1`, for which the INHIBITION was found to be 10.8%.

For the molecule `COCCN1CCC(Cc2cnc(-c3ccccc3C(=O)O)cn2)CC1`, the INHIBITION is on record as 53%.

For `CNC(=O)Cc1cc2nccc(-c3c(OC)cccc3OC)n2n1`, the INHIBITION was 45.6%.

Turning to `Clc1ccccc1OCCc1cc(C2CCNC2)n[nH]1` (stereo not given), the INHIBITION is given as -57.4%.
